High-throughput results from PubChem.
Shiga inhibitor = inhibitors of Shiga toxin in Vero cells | Vero cells, Shiga toxin protein synthesis inhibition reporter | 290,000 tested, 9.2% active | inhibition, % at 38.7 µM | AID 2315; in the data active means inhibition mostly above about 28%, no sharp cut-off; inactive means mostly below about 43%; further: 0% is about no effect
Sm TGR block = S. mansoni TGR enzyme inhibition. Q962Y6. purified TGR, DTNB reduction, TNB absorbance 405 nm. Potency, µM (top dose mostly 114 µM), for the others: top-dose activity change, negative = inhibition, actives largely listed as inhibitors. 360,000 tested, 3% active; further: potency means the concentration at half of the fitted maximal effect; on the % scale 0 is the no-effect control and ±100 the full control effect; nearly all actives have a fitted effect of over 60% in size
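Kinetic colorimetric format: TGR-catalysed, NADPH-driven DTNB reduction monitored via TNB absorbance. Enzyme dispensed at 20 nM; compound exposure 15 min at room temperature before reaction start.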
Cycloheximide cs = counter-screen for Shiga toxin inhibitors: cycloheximide protein synthesis inhibition; cell reporter, cycloheximide protein synthesis inhibition counterscreen; max response, %; 300,000 tested, 12% active; in the data active means max response mostly above about 13%, no sharp cut-off; inactive means mostly below about 14%; further: read at 38.3 µM for the half of the compounds with a filed dose; 0% is about no effect
LmPK inh = inhibitors of Leishmania mexicana pyruvate kinase; Q27686; purified LmPK, Kinase-Glo ATP luminescence, 1 h; Potency, µM (top dose mostly 57.5 µM), for the others: at the top dose activity change, negative = inhibition, actives largely listed as inhibitors; 290,000 tested, 0.37% active; further: potency means the concentration at half of the fitted maximal effect; on the % scale 0 is the no-effect control and ±100 the full control effect
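Kinase-Glo luminescence read after 1 h RT reaction of 0.1 nM LmPK with 0.5 mM PEP and 0.1 mM ADP. Activity scaled between uninhibited and enzyme-free controls.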
Tb PYK inh = inhibitors of Trypanosoma brucei pyruvate kinase | Q57TT1 | TbPYK enzyme, Kinase-Glo Plus ATP luminescence, 45 min | Potency, µM (doses to about 76.8 µM), inactives show at the highest dose activity, negative = inhibition, hits mostly inhibitors | 410,000 tested, 0.12% active | AID 624173; further: potency means the concentration at half of the fitted maximal effect; on the % scale 0 is the no-effect control and ±100 the full control effect; nearly all actives have a fitted effect of over 50% in size
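Enzyme and substrate buffer are dispensed first and compound is pin-transferred. ADP at 130 uM final then starts the reaction, which runs 45 min at room temperature. Detection reagent is added for 10 min before luminescence is imaged.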
Giardia FBPA inh = blocks Giardia fructose-bisphosphate aldolase activity. 290,000 tested, 0.71% active. Potency, µM (top dose mostly 59.6 µM), inactives show at the highest dose activity, negative = inhibition, hits mostly inhibitors. purified Giardia FBPA. A8B2U2; further: potency means the concentration at half of the fitted maximal effect; on the % scale 0 is the no-effect control and ±100 the full control effect; nearly all actives have a fitted effect of over 55% in size
Target sequence (A8B2U2 whole entry, looked up): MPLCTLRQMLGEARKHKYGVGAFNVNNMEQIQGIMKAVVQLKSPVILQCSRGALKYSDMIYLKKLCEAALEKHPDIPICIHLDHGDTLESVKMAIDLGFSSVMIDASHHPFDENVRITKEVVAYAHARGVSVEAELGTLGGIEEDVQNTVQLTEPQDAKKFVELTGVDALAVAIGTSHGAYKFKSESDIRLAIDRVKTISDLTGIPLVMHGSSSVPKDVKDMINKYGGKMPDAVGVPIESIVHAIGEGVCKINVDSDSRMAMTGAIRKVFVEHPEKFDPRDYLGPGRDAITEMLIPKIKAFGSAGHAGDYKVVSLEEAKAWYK
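Giardia FBPA (40 nM reagent) was preincubated 10 min at RT with compound (up to 57.5 uM final), then substrate plus GAPDH/TPI/NAD/arsenate coupling system with diaphorase/resazurin was added; resorufin fluorescence (525/598 nm) was read after 20 min.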
* = called active by the depositor; ? = inconclusive; . = no result shown; [ ] = another dose, or the depositor's remark. Shown is part of a subset that was picked to be rich in hits. Unless noted, the call rests on the fitted dose curve; in most records, active means well fitted curve in the direction sought with a large enough effect; inconclusive means small, poorly fitted or top-dose-only effect, or another doubt; inactive means no such curve, though single readings can be large; an effect the other way counts as inactive or inconclusive.

SMILES	Shiga inhibitor	Sm TGR block	Cycloheximide cs	LmPK inh	Tb PYK inh	Giardia FBPA inh
O=C(N/N=C/c1cccc(F)c1)c1csc2c1CCCC2	95*	4%	55*	-6%	-9%	-14%
COC(=O)c1cc(NC(=O)Nc2cccc(Cl)c2)ccc1Cl	73	2%	22*	1%	-10%	-8%
c1ccc(CC2CCN(c3nc4ccccc4n4nnnc34)CC2)cc1	17	5%	8.5*	2%	5%	1%
S=C1NC2(CCCCC2)NN1c1ccccc1	15	18%	5	18%	-24%	0%
CCn1nc(C)c(CNC(=O)c2cc(COc3ccccc3SC)on2)c1C	57	-3%	25*	1%	-3%	.
CN(C)c1ccc(/C=N/NC(=S)NCc2ccccc2)cc1	-7	-12%	24*	4%	1%	-2%
Cc1[nH]n(-c2ccc(Br)cc2)c(=O)c1/C=N/NC(=O)c1ccccc1	92*	-5%	28*	-5%	5%	2%
N#Cc1c([N+](=O)[O-])cc([N+](=O)[O-])cc1S(=O)(=O)Cc1ccccc1	.	0.35µM*	.	.	-15%	.
Cc1cc(Cl)ccc1OCc1nc(-c2ccc(-n3cccc3)cc2)no1	.	0%	.	.	-5%	.
CN1CCC(=NNc2ccc(S(=O)(=O)N3CCOCC3)cc2[N+](=O)[O-])CC1	-3	?	1	0%	-7%	-2%
CNC(=O)Nc1ccc2nc(C)oc2c1	5	-3%	5	-1%	-1%	0%
CC(C)C(O)(C#CCN1CCCCCC1)c1ccccc1 (centres undefined)	-6	-15%	14*	4%	-1%	3%
Cc1ccc2nc(NC(=O)CN(C)S(=O)(=O)c3ccc(Br)s3)sc2c1	32	5%	26*	0%	1%	-3%
Oc1ccc(O)c(-c2cnns2)c1	-4	79µM*	-3	-5%	-5%	-3%
Cc1cc(=O)c2c(O)c3c(O)cc(O)c4c5c(O)cc(O)c6c(O)c7c(=O)cc(C)c8c1c2c(c34)c(c65)c78	.	.	.	.	.	-28%
CCCN(C(=O)c1noc2c1COc1ccc(C)cc1-2)c1ccc(Cl)c(Cl)c1	.	4%	.	.	?	.
NNC(=O)c1ccc(Cn2cc(Br)cn2)o1	61*	29%	27*	3%	0%	-1%
COc1cccc(CN(C)C(=O)CSc2nc3ccccc3[nH]2)c1OC	46*	-11%	26*	-3%	3%	-27%
Cc1ccc(Nc2c([N+](=O)[O-])c(=O)oc3ccccc23)cc1	-6	7%	-11	0%	1%	-1%
COc1cc(OC)cc(-c2oc3cccnc3c2C#CCCO)c1	1	?	-3	0%	6%	21%
CC1(C)CC(=O)c2c(O)cc(OCc3ccc(Br)cc3)cc2O1	70*	3%	49*	-3%	6%	0%
Cc1ccc(Cn2c(=O)n(CCCCC(=O)NCCc3ccc(Cl)cc3)c(=O)c3ccccc32)cc1	.	1%	.	.	2%	.
Cc1cccc(C)c1NC(=O)CN(C)C(=O)/C=C/c1cccs1	-3	-1%	0	0%	0%	1%
O=S(=O)(Nc1cccc(-c2nc3cccnc3s2)c1)c1ccc2c(c1)CCCC2	6	5%	8	2%	6%	7%
C/C(=N\N1CCCCCC1)c1c(O)n(-c2ccc(Cl)cc2)c(=O)[nH]c1=O	13	-2%	0	5%	-13%	11%
SMILES	Shiga inhibitor	Sm TGR block	Cycloheximide cs	LmPK inh	Tb PYK inh	Giardia FBPA inh
O=C(CCl)N1N=C(c2ccco2)CC1c1ccco1 (centres undefined)	-4	6.3µM*	0	3%	-14%	0%
C/C=C/C(=O)C[C@H]1CC[C@@H](C)[C@@H](CCO)O1	.	.	.	.	.	1%
COc1ccc(Nc2ncc3c(n2)CCN(Cc2cccc(F)c2F)C3)c(OC)c1	.	4%	.	.	0%	.
Cc1ccc(NC(=O)/C=C\C(=O)N(c2ccc(C(C)C)cc2)C(C(=O)NCc2ccco2)c2ccc(F)cc2)cc1 (centres undefined)	.	-26%	.	.	-2%	.
Cc1ccc(C(=O)N(Cc2ccco2)Cc2sccc2C)cc1	.	-4%	.	.	-2%	.
CN(C)c1ccc(N=Nc2ccccc2C(=O)OCC(=O)NCC2CCCCC2)cc1	72*	-16%	69*	-1%	-5%	-3%
COC(=O)c1ccc(CS(=O)(=O)c2ccc(F)cc2)o1	-5	22µM*	-5	6%	-1%	-5%
Fc1ccc(NC(=S)Nc2cccnc2)cc1	-4	.	10	1%	-4%	0%
Cc1ccc(NC(=O)/C(CN(C)C)=N\O)cc1	62*	4%	27*	5%	-3%	8%
N#Cc1cn(CCOc2ccc(F)cc2)c2ccccc12	23	0%	14	-3%	-6%	-3%
O=C(NNC(=O)C12CC3CC(CC(C3)C1)C2)c1cnccn1	-19	5%	-1	-7%	-9%	5%
O=C(NCCN1CCCC1)c1ccc(Cn2c(=S)[nH]c3ccc(Br)cc3c2=O)cc1	-15	-7%	-1	-7%	-25%	10%
COc1ccc(C(C(=O)NC2CCCCC2)N(C(=O)CCl)c2ccc(OC)cc2)cc1 (centres undefined)	-2	-22%	1	-1%	-4%	-4%
Cc1ccc(-n2[nH]c(C)c(C=NCc3ccncc3)c2=O)cc1	53*	2%	39*	-14%	5%	2%
NS(=O)(=O)c1ccc(N/N=C/c2cn(-c3ccccc3)nc2-c2cccs2)cc1	39*	-5%	9.3*	-2%	-13%	2%
O=c1[nH]c(N/N=C\c2ccc(F)cc2)nc2ccccc12	80*	.	34*	-1%	-6%	-5%
CN(Cc1nccn1C)C(=O)c1cc(COc2ccc3ncccc3c2)on1	6	-17%	-2	2%	2%	-1%
CCN(CC)c1cc(C)c2cc(NC(=O)c3ccccc3F)ccc2n1	22	-8%	16*	0%	3%	6%
COC(=O)Cn1c(CCC(=O)O)ccc1-c1ccccc1	-7	?	-7	6%	0%	2%
CC(C)(C)C1CCc2nc(NC(=O)Cc3ccc(Cl)cc3)sc2C1 (centres undefined)	.	-6%	.	.	1%	.
Cc1c(C#N)c(=O)c(-[n+]2ccccc2)c([S-])n1-c1ccc(Cl)cc1	-7	-15%	1	0%	?	-9%
COC(=O)c1sccc1NC(=O)Nc1ccc(F)cc1F	-8	-2%	10	-10%	-11%	-6%
COc1ccc(NC(=O)N2CCCC(C(=O)NCCc3ccccc3)C2)cc1 (centres undefined)	65*	2%	34*	-3%	-5%	-5%
COC(=O)c1cc2oc3ccccc3c2n1CC(=O)Nc1ccc(OC)c(OC)c1	.	-2%	.	.	7%	.
CCNc1ncc2nc(-c3cn(C)c4ccccc34)c(=O)n(-c3ccccc3)c2n1	.	.	.	.	.	-7%
O=C1NCCN/C1=C\C(=O)c1cccc(Br)c1	72*	5%	34*	0%	0%	7%
CC(C)c1cc(C(=O)N/N=C/c2cccnc2)cs1	41*	-2%	21*	0%	-4%	0%
